Compound activity as filed in PubChem.
The list is not random: actives were taken first. Their share in the collection is about 1.1%.
VLA-4 inh: inhibition in human VLA-4 binding assay, primary screen, VLA-4 allosteric modulator project, MLPCN library, flow cytometry, VLA-4 expressing cells; ligand binding flow cytometry; inhibition, % (about 7 µM as worked out from the volumes in the protocol); 0.2% of 330,000 active; AID 2557, 2010; in the data active = inhibition above about 50%
LAP4-GFP MLPCN: modulators of LAP4-GFP expression in yeast, primary screen, S. cerevisiae, multiplex flow cytometry, MLPCN library | AID 2023, 2009 | 0.34% of 320,000 active | GFP response vs DMSO, % at 10 µM | 3 h; median GFP as percent of DMSO wells;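 active = GFP response vs DMSO above a set limit, about the screen mean plus 3 SD, cut at about 150% in these data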
CIT2-GFP yeast: modulators of CIT2-GFP expression in yeast, primary screen, S. cerevisiae, GFP fusion, multiplex flow cytometry, MLPCN library; S. cerevisiae CIT2-GFP strain, 3 h; 100 means same as DMSO wells; GFP response vs DMSO, % at 10 µM; 0.065% of 320,000 active;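 active = GFP response relative to DMSO above a set limit, near the screen mean plus 3 SD, cut at about 150% in these data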;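 note: ratio of well median GFP fluorescence to mean of DMSO wells on the plate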
MEP2 TOR yeast: modulators of MEP2-GFP levels in yeast, primary screen, S. cerevisiae, multiplex flow cytometry, MLPCN library | S. cerevisiae MEP2-GFP strain, 3 h; 100% = DMSO control level | GFP response vs DMSO, % at 10 µM | 0.51% of 330,000 active;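 active = GFP response versus DMSO above a set limit, roughly screen mean plus 3 SD, cut at about 180% in these data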;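 note: median GFP fluorescence of the barcode-gated MEP2-GFP cells per well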
RPL19A TOR yeast: RPL19A-GFP expression modulators in yeast, primary screen, cell-based, S. cerevisiae, multiplex flow cytometry, MLPCN; S. cerevisiae RPL19A-GFP strain, 3 h; active compounds read low; percent response vs DMSO, % at 10 µM; 0.3% of 330,000 active;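 active = percent response vs DMSO below 50%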;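 note: median channel GFP fluorescence of the barcoded RPL19A-GFP strain; lower means less RPL19A-GFP as with rapamycin TOR inhibition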
AGP1-GFP MLPCN: modulators of AGP1-GFP expression in yeast TOR pathway, primary screen, cell-based, multiplex flow cytometry, S. cerevisiae, MLPCN library; AID 2066, 2009; 3 h; GFP as percent of DMSO wells; 0.02% of 320,000 active; GFP response vs DMSO, % at 10 µM;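 active = GFP response relative to DMSO above a set limit, near screen average plus 3 SD, cut at about 150% in these data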;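 note: median GFP channel fluorescence of the gated AGP1 strain per well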
LAP4-GFP pick2: LAP4-GFP expression modulators in yeast, confirmation, cell-based, second cherry pick, flow cytometry; AID 2621, 2010; 20% of 590 active; S. cerevisiae LAP4-GFP strain, 3 h; shares compounds with LAP4-GFP MLPCN; GFP response vs DMSO, % at 10 µM;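 active = GFP signal as percent of the solvent control above about 150%, meaning raised reporter expression, limit read from the data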
MEP2 cherry2: modulators of MEP2-GFP levels in yeast, confirmation, S. cerevisiae, flow cytometry GFP, second cherry picks; 10% of 590 active; AID 2622, 2010; GFP response vs DMSO, % at 10 µM; S. cerevisiae MEP2-GFP strain, 3 h; shares compounds with LAP4-GFP MLPCN;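 active = GFP signal above 150% of the solvent control wells, that is a rise of more than half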;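 note: median channel GFP fluorescence of all gated yeast cells per well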
RPL19A GFP CP2: RPL19A-GFP modulators in TOR pathway yeast, confirmation, cell-based, S. cerevisiae, flow cytometry, second cherry pick. shares compounds with LAP4-GFP MLPCN. S. cerevisiae RPL19A-GFP strain, 3 h; active compounds read low; 100% means same as DMSO wells. GFP response vs DMSO, % at 10 µM. 3% of 590 active. AID 2623, 2010;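 active = under 65% GFP response relative to DMSO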;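 note: median GFP channel fluorescence per well over the all cells gate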
CIT2-GFP pick2: modulators of CIT2-GFP expression in yeast, confirmation, flow cytometry, second cherry pick, single plex | S. cerevisiae CIT2-GFP strain, 3 h; DMSO control wells read 100% | 8% of 590 active | GFP response vs DMSO, % at 10 µM | shares compounds with LAP4-GFP MLPCN;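 active = GFP response vs DMSO above about 150%, limit read from the data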;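 note: median green fluorescence per well over all gated yeast cells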
AGP1-GFP pick2: AGP1-GFP expression modulators, hit retest, confirmation, cell-based, flow cytometry, S. cerevisiae, cherry pick set 2; shares compounds with LAP4-GFP MLPCN; S. cerevisiae AGP1-GFP strain, 3 h; percent response vs DMSO, % at 10 µM; 590 tested, under 10 active; AID 2643, 2010;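 active = over 150 percent of DMSO response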;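 note: median GFP channel fluorescence over all cells without mother daughter split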
Yeast autofluor: compound autofluorescence in yeast s288c, dose response, artefact control for yeast TOR pathway GFP screen, s288c strain; fluorescence change (kMESF span) at 33 µM; 610 tested, under 10 active; AID 2757, 2010; S. cerevisiae s288c, 520 nm autofluorescence, flow cytometry, 3 h; active compounds read high; zero means same as solvent-only cells; shares compounds with LAP4-GFP MLPCN;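 active = fluorescence span over the dose series, or activity score, above about 33, limit read from the data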
Numbers stand for hits; - = inactive; . = no result given.

SMILES	VLA-4 inh	LAP4-GFP MLPCN	CIT2-GFP yeast	MEP2 TOR yeast	RPL19A TOR yeast	AGP1-GFP MLPCN	LAP4-GFP pick2	MEP2 cherry2	RPL19A GFP CP2	CIT2-GFP pick2	AGP1-GFP pick2	others
O=C1N(c2ccccc2C(F)(F)F)O[C@]1(c1ccccc1)C1CCCC1	-	-	-	-	-	-	-	-	-	-	-	Yeast autofluor=-
O=Cc1c(Sc2ccccn2)nc2ccccn2c1=O	-	-	-	-	-	-	.	.	.	.	.
CC(C)Oc1cc(C(=O)NC2CCCCC2)c2ccccc2n1	-	-	-	-	-	-	.	.	.	.	.
CC(=O)Oc1ccc2c(c1)Oc1cc(OC(C)=O)ccc1C21OC(=O)c2ccccc21	.	206	164	230	-	-	-	175	-	403	-
Brc1cc(-c2ccccc2)nc(-c2ccccc2)n1	-	-	-	-	-	-	.	.	.	.	.
Cc1ccnc(N2C(=O)c3cccc4c([N+](=O)[O-])ccc(c34)C2=O)c1	-	232	181	312	-	-	.	.	.	.	.	Yeast autofluor=-
N#C/C(N=Nc1ccccc1O)=N\Nc1ccccc1O	-	183	-	-	-	-	-	-	-	-	-
O=C(COC(=O)/C=C/c1cccc(F)c1)NC(=O)NC1CCCC1	-	164	-	-	-	-	-	-	-	-	-
CC(c1ccccc1)N1C(=O)/C(=C/c2ccncc2)SC1=S (centres undefined)	-	194	-	-	-	-	261	-	-	-	-	Yeast autofluor=-
CCCCNc1c2c3c(cccc3n(C)c1=O)C(=O)c1ccccc1-2	-	171	-	-	-	-	322	-	-	-	-	Yeast autofluor=-
O=C(Cn1cccc1C(=O)c1ccccc1)NCCCc1ccccc1	-	-	-	-	-	-	.	.	.	.	.
CCOC(=O)CN(C(=O)c1snc(C(N)=O)c1N)C(C(=O)NC1CCCCC1)c1ccc(F)cc1 (centres undefined)	-	-	-	-	-	-	.	.	.	.	.
COc1ccc(-c2nnc3c4ccccc4c(C)nn23)cc1	-	-	-	-	-	-	.	.	.	.	.
CCn1c(CCl)nc2cc(S(=O)(=O)N3CCOCC3)ccc21	-	-	-	-	-	-	.	.	.	.	.
